# S1P3 antag: S1P3 receptor antagonists, primary screen, cell-based; Sphingosine 1-phosphate receptor 3 (Homo sapiens), Q99500; CHO S1P3 NFAT-BLA reporter, FRET fluorescence, antagonist mode; inhibition, % at 4.98 µM; 0.27% of 170,000 active; AID 485, 2006;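 active means inhibition above the plate cutoff, the mean inhibition of test wells on that plate plus 3 SD, cut at about 28% in these data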;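 further: cells challenged with S1P at its EC80 of 0.8 µM; blue over green emission ratio from cleaved BLA substrate after 4 h stimulation; 0% = S1P-stimulated wells and 100% = unstimulated DMSO-only wells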
# S1P4 antag: S1P4 receptor antagonists, primary screen, cell-based; Sphingosine 1-phosphate receptor 4 (Homo sapiens), O95977; S1P4-expressing cells, antagonist mode, reporter read-out; inhibition, % at 4.98 µM; 0.26% of 220,000 active; AID 1510, 2009; in the data active means inhibition above about 29%;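 further: 0% = wells stimulated with agonist and 100% = vehicle wells without agonist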
# Target sequence (O95977 whole entry, looked up): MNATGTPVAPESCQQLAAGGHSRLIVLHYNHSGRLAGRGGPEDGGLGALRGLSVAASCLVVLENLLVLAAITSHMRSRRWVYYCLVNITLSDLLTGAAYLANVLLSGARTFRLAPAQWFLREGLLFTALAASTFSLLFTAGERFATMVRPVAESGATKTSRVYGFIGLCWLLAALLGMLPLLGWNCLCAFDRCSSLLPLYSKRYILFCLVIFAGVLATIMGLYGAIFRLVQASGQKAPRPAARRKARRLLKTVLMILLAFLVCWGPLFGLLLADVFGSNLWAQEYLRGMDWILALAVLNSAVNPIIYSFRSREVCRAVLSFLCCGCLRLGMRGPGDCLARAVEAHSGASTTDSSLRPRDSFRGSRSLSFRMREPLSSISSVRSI
# ROMK primary: ROMK potassium channel modulators, primary screen, cell-based, thallium flux, MLSMR library; 2% of 130,000 active; AID 1918, 2009; Tet-inducible ROMK, thallium flux fluorescence; actives lie on both sides; ATP-sensitive inward rectifier potassium channel 1 (Homo sapiens), P48048; B-score at 10 µM;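 active means signal ratio slope over the read window, or its plate-corrected B-score, at least 3 SD from the plate mean, either direction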;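 further: B-score of the F/F0 ratio slope over 7 to 12 s after thallium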
# S1P4 agonist: S1P4 receptor agonists, primary screen, cell-based; S1P4-expressing cell line, agonist reporter assay; activation, % at 4.98 µM; 0.35% of 220,000 active; in the data active means activation above about 11%;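 further: 0% = DMSO vehicle and 100% = reference agonist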
# RAM network inh: inhibitors of the yeast RAM network, primary screen, dse1pr::URA3 reporter, 5-FOA selection; inhibition, % at 50 µM; 1.8% of 190,000 active; S. cerevisiae dse1pr::URA3 reporter, 5-FOA growth OD615, 2 d; analog-sensitive cbk1-as2 kinase mutant strain; AID 868, 2007;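 active means inhibition above a set limit, 3 SD over mean compound inhibition, cut at about 8.4% in these data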;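 further: 0% = DMSO-only wells with no growth and 100% = 10 µM 1-NA-PP1 full growth; inhibition rescues growth on 5-FOA so higher OD means more RAM inhibition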
# Cl transport mod: KCC2 cotransporter modulators, thallium flux, primary screen, cell-based, HEK293 KCC2, FluoZin-2 fluorescence, MLSMR; KCC2 cells, thallium flux FluoZin-2 fluorescence; B-score of Tl+ flux slope (higher = more flux/activation; lower = inhibition) at 10 µM; Solute carrier family 12 member 5 (Homo sapiens), Q9H2X9; 2.2% of 190,000 active;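 active means thallium flux slope and its plate-corrected score both differing from the plate sample mean at a set confidence after two filtering rounds, in either direction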;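 further: slope of fluorescence scaled to starting intensity during 10 to 20 s after thallium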
# * marks the source's active call; other numbers are inactive results; · = not tested or not shown. Shown are actives, neighbours in structure and some others; about 5.1% of the full set was active somewhere.
SMILES,S1P3 antag,S1P4 antag,ROMK primary,S1P4 agonist,RAM network inh,Cl transport mod
CCOC(=O)c1c(NC(=S)NC)sc2c1CC(C)(C)SC2,-1,-9,·,0,4,37*
CSc1ccc(S(=O)(=O)Nc2ccc(S(=O)(=O)Nc3ccc(C)cc3)cc2)cc1,·,-8,-0.32,2,8,·
CCOC(=O)c1sc(NC(=O)CSc2nccc(C)n2)nc1C,-9,-1,-1.9,-1,8.5*,-0.19
CC(C)(C)n1ncc2c(=O)n(CC(=O)NCc3ccccc3)cnc21,-3,-2,4.2*,1,0,0.084
CCC(C)(C)n1nnnc1C(c1ccncc1)N1CCN(c2cccc(OC)c2)CC1 (centres undefined),-12,-7,·,1,1,·
Cc1ccccc1OCC(=O)NC(=S)Nc1ccc(N2CCOCC2)c(Cl)c1,·,-24,·,2,3,1.2
Cc1ccc(S(=O)(=O)N2CCC(C(=O)NCCc3ccccn3)CC2)cc1,-1,-1,-1.2,0,0,-1.6
COC(=O)C1=C(C)NC(=S)NC1c1ccco1 (centres undefined),3,13,0.69,-1,1,0.25
CCn1c(SCC(=O)Nc2sc3c(c2C#N)CCCC3)nnc1-c1ccncc1,·,0,·,-1,11*,-0.23
N#Cc1cc([N+](=O)[O-])cnc1Nc1ccccc1,0,-4,1.1,2,1,0.86
CCCCCC/C(C)=C1/SC(=S)NC1=O,·,2,·,0,2,53*
CCc1ccc(-c2nc(CN3CCC(C(=O)N4CCN(c5ccccc5)CC4)CC3)c(C)o2)cc1,3,-3,·,-3,1,2*
COC(=O)c1sc(S(=O)(=O)Nc2ccc(Br)cc2)c(C(=O)OC)c1C,-3,-6,0.39,-1,8.7*,0.31
c1ccc(-c2nnc3n2N=C(c2ccc4c(c2)OCO4)CS3)nc1,·,-13,-0.17,-1,9.2*,-1.3
N#CCCn1nc(-c2ccc(Br)cc2)cc1Nc1ccccc1NC(=O)C(F)(F)F,3,-164,-0.84,-1,10*,-0.6
O=C(CSc1nnc(SCc2ccccc2)s1)NNC(=S)Nc1ccccc1,1,-6,1.1,0,10*,-2.4
CCOc1ccc(NS(=O)(=O)c2ccc(NS(=O)(=O)c3ccc(SC)cc3)cc2)cc1,·,8,·,-1,8.9*,0.55
CCOC(=O)N1CCN(Cc2cn[nH]c2-c2cc3ccccc3o2)CC1,12,-13,-0.51,1,2,0.86
Cc1cccc(NC(=S)NCCSc2ccc(Cl)cc2)c1,-10,4,0.16,-2,8.6*,0.13
Cc1ccc(NC(=O)NC(=O)CSc2nnc(-c3ccc(Cl)cc3Cl)n2N)c(C)c1,3,-7,·,1,4,-1.5
CCCn1c(C)cc(C(=O)COc2ccc(S(=O)(=O)N(CC)CC)cc2[N+](=O)[O-])c1C,-10,-20,-1,1,8.4*,-0.56
O=C(Nc1ccn(Cc2ccc(Cl)cc2)n1)c1ccccc1,0,-23,-1,3,1,-2
Cc1ccccc1OCC(=O)OC(C(=O)c1ccccc1)c1ccccc1 (centres undefined),12,7,·,0,10*,-0.79
c1ccc(CN2CCC(Nc3ncnc4sccc34)CC2)cc1,11,-13,-0.85,2,4,0.16
O=c1[nH]c(-c2ccccc2)nnc1-c1ccccc1,-11,-4,-0.5,1,·,-0.18
SMILES,S1P3 antag,S1P4 antag,ROMK primary,S1P4 agonist,RAM network inh,Cl transport mod
CCOC(=O)C1=C(N)n2c(s/c(=C/c3ccco3)c2=O)=C(C(=O)OC)C1c1ccco1 (centres undefined),81*,-23,2,1,8,0.64
COc1cccc(C2=NOC(C(=O)N3CCOCC3)C2)c1 (centres undefined),-6,-3,·,2,1,0.95
NC(=O)c1ccsc1NC(=O)CSc1nc2ccccc2c(=O)n1CCCO,-4,7,·,-3,8.9*,·
C=CCN1C(=O)C(CC(=O)Nc2ccccc2)S/C1=N/c1nccs1 (centres undefined),-1,-4,·,0,·,0.2
CCOC(=O)c1c(NC(=O)CSc2ncnc3ccccc23)sc(C)c1C,7,-20,·,1,8.9*,-1.1
COc1cccc(CN2CCN(c3ccc(F)cc3)C2=O)c1,6,7,-1.1,1,0,-2.5
Cc1cc(C(=O)COC(=O)c2ccccc2O)c(C)n1Cc1cccs1,·,0,0.084,-2,9.0*,-0.34
COc1ccccc1/C=C/C(=O)NC(=S)N(C)C1CCCCC1,·,0,·,2,0,9.8*
Cc1nc(C(F)(F)F)ccc1C(=O)N1CCCCC1,-2,3,·,0,·,0.45
O=C(NCC1COc2ccccc2O1)C1CCCN(S(=O)(=O)c2cccc3nsnc23)C1 (centres undefined),-25,-2,-2.5*,0,1,·
COc1ccc(/C=C/C(=O)c2oc3ccc(F)cc3c2C)cc1,0,14,0.66,1,11*,1.5
Cc1ccc(C)c(NC(=S)NNC(=O)c2cc3c(s2)CCC(C)C3)c1 (centres undefined),-1,0,·,1,1,28*
NC(=O)Nc1ccc(C(=O)OCC(=O)Nc2ccc([N+](=O)[O-])cc2C(F)(F)F)cc1,-13,1,0.54,0,2,-0.0081
Cc1cc(/C=N/n2cnnc2)c(C)n1-c1ccc(OCc2ccccc2F)cc1,68*,-17,·,3,3,·
C=C(C)c1cccc(C(C)(C)NC(=O)Nc2ccc(Cl)cn2)c1,3,-7,·,-4,11*,-0.76
CCOC(=O)C1=C(O)c2ccccc2C(=O)/C1=C\c1ccc(C)cc1,-2,5,·,-1,5,3.3*
CC1Cc2ccccc2N1C(=S)NC(=O)C1(C)CC1(Cl)Cl (centres undefined),-10,-13,13*,2,2,93*
Cc1ccc(CSC2=NCCN2S(=O)(=O)c2ccccc2)cc1,-5,2,-0.086,1,-1,-0.88
COc1ccc(/C=C2\SC(=S)N(CC3CCCO3)C2=O)cc1 (centres undefined),-2,-1,0.36,1,·,0.18
COc1cc(/C=C2/SC(=S)NC2=O)ccc1OS(=O)(=O)c1ccc(C)cc1,11,3,-1.8,1,6,80*
Cc1ccc(/C=N/N2CCOCC2)s1,0,-4,0.054,1,0,0.16
N#Cc1c(C(F)(F)F)cc(C2CC2)[nH]c1=O,62*,7,·,-1,1,-0.3
N#C/C(=C(/O)CCl)c1nc(-c2ccccc2)cs1,-6,-10,·,2,·,-1.2
COCc1ccc(C(=O)N2CCCC(C(=O)c3cc(F)ccc3F)C2)s1 (centres undefined),8,1,-0.39,1,5,0.047
CNc1ccc(/C=C/C(=O)c2ccc3c(c2)OCCO3)cc1[N+](=O)[O-],-19,-8,0.89,0,9.0*,0.52
